Assay outcomes from PubChem.
CYP2C19 inh – blocks human cytochrome P450 2C19. P33261. CYP2C19 Supersomes, luciferin-H EGE luminescence, 30 min. inhibition, % at 5 µM. actives 21% (n = 96,000). AID 778;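 active = CYP2C19 inhibition above a set limit at 5 µM in the primary screen, cut at about 50% in these data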
Measles CPE – protection of cells from measles virus; Measles virus-infected cells, CPE protection, absorbance; actives 1.5% (n = 140,000); protection (pct of control), % at 4 µM; in the data active = protection mostly above about 24%, no sharp cut-off; inactive = mostly below about 26%
CYP2C19 act – activators of human cytochrome P450 2C19 | P33261 | activation factor at 5 µM | 96,000 tested, under 10 active | recombinant CYP2C19, luciferin-H EGE luminescence; active compounds read high; 0 = fully inhibited enzyme, 1 = untreated enzyme;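 active = activation factor of at least 2 at 5 µM in the primary screen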
CYP2C9 inhib – blocks human cytochrome P450 2C9; AID 777; actives 20% (n = 96,000); inhibition, % at 5 µM; CYP2C9 Supersomes, luciferin-H conversion, luminescence;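 active = blocking of liver enzyme CYP2C9 beyond about 50% at 5 µM, limit read from the data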
CYP2C9 act – increases human cytochrome P450 2C9 activity; P11712; recombinant CYP2C9, luciferin-H conversion, luminescence; active compounds read high; factor 1 = untreated enzyme, 0 = blocked; activation factor at 5 µM; actives 1.4% (n = 96,000); AID 1024;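 active = activation factor of 2 or more for CYP2C9 at a 5 µM dose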
A number is an active result; 0 = inactive; - = no result given. Only some compounds are listed: those with a hit (about 22% of all), similar ones and a draw of the others.

SMILES	CYP2C19 inh	Measles CPE	CYP2C19 act	CYP2C9 inhib	CYP2C9 act
CC(C)(C)c1ccc(/C=N/OCC(=O)NCc2ccccc2)cc1	-	0	-	-	-
CCCCOC(=O)c1[nH]c2c(c1C)C(=O)CC(c1cc(OC)c(OC)c(OC)c1)C2 (stereo not drawn)	0	0	0	63	0
O=C(NCC1CCCO1)C1CC(c2ccc(Cl)c(Cl)c2)=NO1 (stereo not drawn)	0	0	0	0	2.5
CSc1ccc(S(=O)(=O)NCc2ccc(C)cc2)cc1	95	0	0	0	0
COc1cccc(C2CC(=O)Nc3cc4c(cc32)OCCO4)c1OC(C)C (stereo not drawn)	0	0	0	63	0
CCCCCNS(=O)(=O)c1cc(C)ccc1OC	-	0	-	-	-
O=C(NCCN1C(=O)CCC1=O)c1ccncc1	0	0	0	0	0
CCOC(=O)c1c(N)c(C#N)cn1-c1ccccc1	0	0	0	0	0
Cc1cc(NC(=O)Cn2c(C)nc3ccccc3c2=O)ccc1Br	0	0	0	60	0
COc1ccc(Cl)cc1C(=O)CSc1nnnn1C1CCCC1	76	0	0	0	0
C=CCn1c(-c2cccnc2Cl)nc2cc(Cl)c(Cl)cc21	0	0	0	57	0
O=C(Nn1cnnc1)c1ccc(F)c(S(=O)(=O)N2CCCCC2)c1	99	0	0	72	0
Cc1nn(-c2ccccc2)c(C)c1/C=N/NC(=O)c1cc(-c2cccs2)[nH]n1	-	0	-	-	-
